“And” between values parts separate entries of the source, which are not always exact repeats. Identical values can stand only once. Hit rate of the full screen: of about 5,500 compounds, about 2,000 (36%) were called active. Inconclusive results (about 18%) are left out. No stated cut-off is given here; in the data, active means normalized growth mostly below about 0.91 (no sharp cut-off); inconclusive means no clear call, values can overlap the other calls; inactive means mostly above about 0.92. The list shows a part of the results.
Test: chemical genetic growth profiling, strain panel (AID 1159580);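 further: tested at 20 µM; growth read once vehicle control cultures reached saturation at 30 °C; 1 = growth at the plate median or of vehicle wells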
Settings: growth OD
[1] = S. cerevisiae deletion strains, locus YDR150W, strain NUM1, stronger effect = lower value
[2] = S. cerevisiae deletion strains, locus YGR229C, strain SMI1, stronger effect = lower value
[3] = S. cerevisiae deletion strains, locus YJR075W, strain HOC1, stronger effect = lower value
[4] = S. cerevisiae deletion strains, locus YMR263W, strain SAP30, stronger effect = lower value
[5] = S. cerevisiae deletion strains, locus YAL013W, strain DEP1, stronger effect = lower value
[6] = S. cerevisiae deletion strains, locus YBR229C, strain ROT2, stronger effect = lower value
[7] = S. cerevisiae deletion strains, locus YDL101C, strain DUN1, stronger effect = lower value
[8] = S. cerevisiae deletion strains, locus YEL061C, strain CIN8, stronger effect = lower value
[9] = S. cerevisiae deletion strains, locus YGR078C, strain PAC10, stronger effect = lower value
[10] = S. cerevisiae deletion strains, locus YHR030C, strain SLT2, stronger effect = lower value
[11] = S. cerevisiae deletion strains, locus YHR087W, strain rtc3, stronger effect = lower value
[12] = S. cerevisiae deletion strains, locus YJL187C, strain SWE1, stronger effect = lower value
[13] = S. cerevisiae deletion strains, locus YJR043C, strain POL32, stronger effect = lower value
[14] = S. cerevisiae deletion strains, locus YLR039C, strain RIC1, stronger effect = lower value
[15] = S. cerevisiae deletion strains, locus YLR058C, strain SHM2 (second series), stronger effect = lower value
[16] = S. cerevisiae deletion strains, locus YLR085C, strain ARP6, stronger effect = lower value
[17] = S. cerevisiae deletion strains, locus YLR262C, strain YPT6, stronger effect = lower value
[18] = S. cerevisiae deletion strains, locus YML094W, strain GIM5, stronger effect = lower value
[19] = S. cerevisiae deletion strains, locus YMR219W, strain ESC1, stronger effect = lower value
[20] = S. cerevisiae deletion strains, locus YNL153C, strain GIM3, stronger effect = lower value
[21] = S. cerevisiae deletion strains, locus YNL298W, strain CLA4 (second series), stronger effect = lower value
[22] = S. cerevisiae deletion strains, locus YNL322C, strain KRE1, stronger effect = lower value
[23] = S. cerevisiae deletion strains, locus YNR030W, strain Alg12, stronger effect = lower value
[24] = S. cerevisiae deletion strains, locus YPL055C, strain LGE1, stronger effect = lower value
[25] = S. cerevisiae deletion strains, locus YPL241C, strain CIN2, stronger effect = lower value
[26] = S. cerevisiae deletion strains, locus YPR135W, strain CTF4, stronger effect = lower value
[27] = S. cerevisiae strains, strain wild type, stronger effect = lower value

Measured: normalized growth

C[N+](C)(C)CCO
inactive: S. cerevisiae deletion strains, locus YAL040C, strain CLN3, stronger effect = lower value 1.04 | S. cerevisiae deletion strains, locus YCL061C, strain MRC1 (second series), stronger effect = lower value 1.02 | [1] 1.05 | S. cerevisiae deletion strains, locus YER002W, strain NOP16, stronger effect = lower value 0.998 | [2] 1.06 | [4] 1.01 | S. cerevisiae deletion strains, locus YNL175C, strain NOP13, stronger effect = lower value 1.02 | S. cerevisiae deletion strains, locus YNL197C, strain WHI3, stronger effect = lower value 0.996 | S. cerevisiae deletion strains, locus YNL224C, strain SQS1, stronger effect = lower value 1.01 | S. cerevisiae deletion strains, locus YOR083W, strain WHI5 (second series), stronger effect = lower value 1.08
active: [3] 1.09 [resistant]

S=C(NCc1ccccc1)Nc1ccc(Cl)c(Cl)c1
inactive: [6] 0.948 | [7] 0.935 | [1] 0.917 | S. cerevisiae deletion strains, locus YGR052W, strain FMP48, stronger effect = lower value 0.878 | S. cerevisiae deletion strains, locus YHR082C, strain KSP1, stronger effect = lower value 0.839 | [11] 0.964 | S. cerevisiae deletion strains, locus YJL095W, strain BCK1, stronger effect = lower value 0.841 | [13] 0.978 | S. cerevisiae deletion strains, locus YJR066W, strain TOR1, stronger effect = lower value 0.845 | [3] 0.897 | S. cerevisiae deletion strains, locus YKL171W, strain NNK1, stronger effect = lower value 0.807 | [15] 0.938 | S. cerevisiae deletion strains, locus YLR113W, strain HOG1, stronger effect = lower value 1.06 | [19] 0.962 | S. cerevisiae deletion strains, locus YNL183C, strain NPR1, stronger effect = lower value 0.846 | S. cerevisiae deletion strains, locus YNL207W, strain RIO2, stronger effect = lower value 0.829 | [22] 0.977 | S. cerevisiae deletion strains, locus YOR119C, strain RIO1, stronger effect = lower value 0.77 | S. cerevisiae deletion strains, locus YOR231W, strain MKK1, stronger effect = lower value 0.862 | S. cerevisiae deletion strains, locus YPL256C, strain CLN2, stronger effect = lower value 0.916
active: [5] 0.884 | S. cerevisiae deletion strains, locus YCL061C, strain MRC1, stronger effect = lower value 0.866 | [8] 0.835 | [9] 0.9 | [10] 0.382 and 0.745 | S. cerevisiae deletion strains, locus YHR079C, strain IRE1, stronger effect = lower value 0.861 | [12] 0.891 | S. cerevisiae deletion strains, locus YKL190W, strain CNB1, stronger effect = lower value 0.68 | S. cerevisiae deletion strains, locus YKL203C, strain TOR2, stronger effect = lower value 0.803 | [14] 0.482 | [16] 0.332 | [17] 0.701 | [18] 0.677 | [4] 0.846 | [20] 0.907 | [21] 0.548 | [23] 0.701 | S. cerevisiae deletion strains, locus YOL006C, strain TOP1, stronger effect = lower value 0.251 | [24] 0.689 | [25] 0.691 | [26] 0.471 | [27] 0.828

Cc1cccc(NC(=S)NCc2ccncc2)c1
inactive: [5] 1 | [6] 1 | [7] 0.988 | [1] 1 | [8] 1.01 | [9] 1.01 | [2] 0.992 | [10] 0.857 | [11] 0.99 | [12] 1.02 | [13] 1 | [3] 0.987 | [14] 1.01 | [15] 1.01 | [16] 0.88 | [17] 1.01 | [18] 0.974 | [19] 1.01 | [4] 0.981 | [20] 0.993 | [21] 1.01 | [22] 1.01 | [23] 1.03 | [24] 1.03 | [25] 0.998 | [26] 0.928 | [27] 0.997

Reference: PubChem BioAssay AID1159580 (chemical genetic matrix, 2015)
